# In the supplement of paper PMC7156485:
# ± gives the standard deviation of the averaged measurements.
# Tests used:
# Settings in all cases: concentration: 10 µM; 24 h
# HCC1569 [1] = assay: cell number relative to DMSO (% of DMSO); higher = more cells (less growth inhibition / toxicity)
# In short: (§1)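 Compounds were applied at 10 µM for 24 h at 37 °C, in triplicate, to HCC1569 and TDF cells. The cells were then fixed and stained for H1.0, and nuclei were counterstained with DAPI. Nuclear H1.0 intensity or cell number is reported relative to the plate control as a percent, taking the median of replicates. Smoothing for positional effects was applied to HCC1569 values only.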
# TDF [2] = assay: as above
# In short: as §1
# TDF [3] = assay: H1.0 immunofluorescence intensity relative to DMSO (% of DMSO); higher = stronger H1.0 induction, active = 120 or more
# In short: as §1
# HCC1569 [4] = assay: H1.0 immunofluorescence intensity relative to DMSO (% of DMSO); higher = stronger H1.0 induction, active = 140 or more
# In short: as §1
# 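Throughout, for H1.0 immunofluorescence intensity relative to DMSO: TDF is a line of transformed human dermal fibroblasts of mesenchymal origin.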
# 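Throughout, for cell number relative to DMSO: TDF denotes transformed human dermal fibroblasts of mesenchymal origin.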
Structure (SMILES),cell number (HCC1569 [1]),cell number (TDF [2]),H1.0 immunofluorescence intensity (TDF [3]),H1.0 immunofluorescence intensity (HCC1569 [4])
CC1OC(C[N+](C)(C)C)CS1.[I-] (stereo not given) [OXA-22 iodide],99.8,116,97.2 (inactive),95.2 (inactive)
CCCCCCCCCCCCCCCCOCC(COP(=O)([O-])OCC[N+](C)(C)C)OC(C)=O (stereo not given),96,98.3,99.6 (inactive),102 (inactive)
COc1cc(C(=O)OC2CC3CCC(C2)N3C)ccc1O (stereo not given) [Fillalbin],101,93.9,98.2 (inactive),94.5 (inactive)
CC(C)N(CCC(C(N)=O)(c1ccccc1)c1ccccn1)C(C)C.O=P(O)(O)O (stereo not given) [Disopyramide phosphate],106,105,97.6 (inactive),94.1 (inactive)
"CN1CCN(c2ccc3ccccc3n2)CC1.O=C(O)C=CC(=O)O.O=C(O)C=CC(=O)O [Quipazine, N-methyl-, dimaleate]",102,104,93 (inactive),89.8 (inactive)
CCCC(C)(COC(N)=O)COC(=O)NC(C)C (stereo not given) [Carisoprodol],97.4,90.8,99.6 (inactive),106 (inactive)
CNCC(O)c1ccc(O)cc1 (racemic),108,111,91 (inactive),103 (inactive)
Cl.Oc1ccc2c3c1OC1c4[nH]c5ccccc5c4CC4(O)C(C2)N(CC2CC2)CCC314 (stereo not given) [Naltrindole.HCl],103,99.3,93.2 (inactive),107 (inactive)
CC1CC2CCC(O2)C(C)C(=O)OC(C)CC2CCC(O2)C(C)C(=O)OC(C)CC2CCC(O2)C(C)C(=O)OC(C)CC2CCC(O2)C(C)C(=O)O1 (stereo not given) [Nonactin],60.4,50.1,118 (inactive),148 (active)
CCC1(c2ccc(N)cc2)CCC(=O)NC1=O (racemic) [DL-Aminoglutethimide],109,102,93.1 (inactive),109 (inactive)
"C[N+]1(C)C2CC(OC(=O)C(CO)c3ccccc3)CC1C1OC12.[Br-] (single isomer, unassigned; (-)) [(-)-Scopolamine methyl bromide]",104,98.8,95.7 (inactive),101 (inactive)
Cl.Oc1cc2c(cc1O)C1c3ccccc3CNC1CC2 (stereo not given) [Dihydrexidine hydrochloride],96.3,118,82.7 (inactive),103 (inactive)
CC1CCC2(NC1)OC1CC3C4CCC5CC(O)CCC5(C)C4CCC3(C)C1C2C (stereo not given) [Tomatidine],104,102,99.2 (inactive),83.5 (inactive)
CC(C)c1cccc(C(C)C)c1O [Propofol],99.2 ± 2.9,93.1 ± 16,93.7 (inactive),95.8 (inactive)
Cl.O=c1[nH]oc2c1CCNC2 [THIP hydrochloride],100,112,94 (inactive),86.1 (inactive)
O=[N+]([O-])c1ncc[nH]1 [Azomycin],100,92.6,97.8 (inactive),93.7 (inactive)
C[N+](C)(C)CC(=O)O.[Cl-] [Betaine hydrochloride],104,113,89.4 (inactive),82.7 (inactive)
CN1CC(NS(=O)(=O)N(C)C)CC2c3cccc4c3c(cn4C)CC21.Cl (stereo not given) [Mesulergine hydrochloride],101,100,93.4 (inactive),94.2 (inactive)
NNC(=O)c1ccc(O)cc1 [4-Hydroxybenzhydrazide],97.7,100,97.5 (inactive),95.1 (inactive)
CC(=O)N1N=C(c2ccc(N)cc2)c2cc3c(cc2C[C@H]1C)OCO3,95.4,103,106 (inactive),95.8 (inactive)
